According to PMC7862700, “An all-to-all approach to the identification of sequence-specific readers for epigenetic DNA modifications on cytosine”:

Key:
Assay in all cases: DAPPL (digital affinity profiling via proximity ligation, sequencing); 10 mM Tris-HCl pH 7.5, 50 mM NaCl, 1 mM DTT, 4% glycerol, room temperature, 30 min; GST-TFs on glutathione beads, 16-mer random dsDNA library, 0.1% formaldehyde crosslink after washing; high values mean tight binding
FEV = molecular target: T1, FEV (Homo sapiens, UniProt Q99581 1-238); conditions: protein: recombinant; tags: N-terminal GST; dsDNA, one strand shown
T1 sequence: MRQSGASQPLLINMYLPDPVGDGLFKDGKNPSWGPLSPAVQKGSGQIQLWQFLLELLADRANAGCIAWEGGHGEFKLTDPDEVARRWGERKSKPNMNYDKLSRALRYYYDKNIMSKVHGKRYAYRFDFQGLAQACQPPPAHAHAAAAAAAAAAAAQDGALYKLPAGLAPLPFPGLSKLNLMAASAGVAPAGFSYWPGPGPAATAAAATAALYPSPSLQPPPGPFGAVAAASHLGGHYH
Procedure, shortened: (§1)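 Human transcription factors were made in yeast as GST fusions, captured on glutathione beads and barcoded with DNA. With a tag-only sample included, the pool was incubated with 200 nmole of a random double-stranded 16-mer DNA library in Tris/NaCl/DTT/glycerol buffer at room temperature for 30 min, then crosslinked with 0.1% formaldehyde after washing, ligated by proximity, amplified and sequenced. For binding signal, each hexamer's read frequency for a factor is divided by its frequency for the tag-only sample.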

ETV5 = ETV5 (Homo sapiens, UniProt P41161 1-510); conditions: protein: recombinant; tags: N-terminal GST; dsDNA, one strand shown
Procedure, shortened: as §1

HSF1 = HSF1 (Homo sapiens, UniProt Q00613 1-529); conditions: protein: recombinant; tags: N-terminal GST; chain copies: 3; dsDNA, one strand shown
Procedure, shortened: as §1

SPIC = molecular target: T2, SPIC (Homo sapiens, UniProt Q8N5J4 1-248); conditions: protein: recombinant; tags: N-terminal GST; dsDNA, one strand shown
T2 sequence: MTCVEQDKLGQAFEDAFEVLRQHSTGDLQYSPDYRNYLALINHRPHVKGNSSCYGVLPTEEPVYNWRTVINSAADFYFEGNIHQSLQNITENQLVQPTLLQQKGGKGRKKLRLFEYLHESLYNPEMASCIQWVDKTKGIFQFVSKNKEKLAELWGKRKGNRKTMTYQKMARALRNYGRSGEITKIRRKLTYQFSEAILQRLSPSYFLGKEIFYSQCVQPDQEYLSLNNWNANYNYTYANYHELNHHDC
Procedure, shortened: as §1

ELF4 = ELF4 (Homo sapiens, UniProt Q99607 1-663); conditions: protein: recombinant; tags: N-terminal GST; dsDNA, one strand shown
Procedure, shortened: as §1

ELK4 = molecular target: T3, ELK4 (Homo sapiens, UniProt P28324-2 1-405); conditions: protein: recombinant; tags: N-terminal GST; dsDNA, one strand shown
T3 sequence: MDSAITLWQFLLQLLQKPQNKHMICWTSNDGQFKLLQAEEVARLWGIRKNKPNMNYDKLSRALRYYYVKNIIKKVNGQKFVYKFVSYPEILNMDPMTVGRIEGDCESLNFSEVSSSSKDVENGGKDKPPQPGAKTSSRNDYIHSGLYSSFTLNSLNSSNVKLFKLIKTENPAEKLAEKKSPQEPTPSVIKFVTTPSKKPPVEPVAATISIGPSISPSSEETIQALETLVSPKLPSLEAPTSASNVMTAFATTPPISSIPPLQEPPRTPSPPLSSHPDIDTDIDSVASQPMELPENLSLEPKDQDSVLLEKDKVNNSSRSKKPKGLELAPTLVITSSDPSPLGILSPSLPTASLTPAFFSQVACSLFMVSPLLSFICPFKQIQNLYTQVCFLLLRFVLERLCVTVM
Procedure, shortened: as §1

ETV2 = molecular target: T4, ETV2 (Homo sapiens, UniProt O00321 1-342); conditions: protein: recombinant; tags: N-terminal GST; dsDNA, one strand shown
T4 sequence: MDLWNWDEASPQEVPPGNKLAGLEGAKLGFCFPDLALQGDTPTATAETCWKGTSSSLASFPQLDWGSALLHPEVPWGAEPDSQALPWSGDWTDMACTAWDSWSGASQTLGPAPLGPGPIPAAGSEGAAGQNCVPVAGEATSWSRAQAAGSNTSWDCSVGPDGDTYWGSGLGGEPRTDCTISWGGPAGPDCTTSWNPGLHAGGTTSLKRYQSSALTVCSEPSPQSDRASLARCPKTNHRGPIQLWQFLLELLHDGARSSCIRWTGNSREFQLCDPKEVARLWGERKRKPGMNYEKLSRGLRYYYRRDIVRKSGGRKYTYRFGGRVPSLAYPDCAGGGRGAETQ
Procedure, shortened: as §1

ELF3 = molecular target: T5, ELF3 (Homo sapiens, UniProt P78545 1-371); conditions: protein: recombinant; tags: N-terminal GST; dsDNA, one strand shown
T5 sequence: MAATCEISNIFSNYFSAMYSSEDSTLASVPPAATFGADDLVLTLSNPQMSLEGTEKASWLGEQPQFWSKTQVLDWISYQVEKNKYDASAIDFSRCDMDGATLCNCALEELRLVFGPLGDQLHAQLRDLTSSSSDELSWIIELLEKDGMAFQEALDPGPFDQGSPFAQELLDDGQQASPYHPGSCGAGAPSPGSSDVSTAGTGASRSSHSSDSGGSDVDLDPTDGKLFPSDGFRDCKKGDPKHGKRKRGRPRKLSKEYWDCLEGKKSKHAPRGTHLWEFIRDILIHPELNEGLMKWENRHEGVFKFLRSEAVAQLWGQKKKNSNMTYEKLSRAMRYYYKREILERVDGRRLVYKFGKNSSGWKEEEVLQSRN
Procedure, shortened: as §1

CRX = CRX (Homo sapiens, UniProt O43186 1-299); conditions: protein: recombinant; tags: N-terminal GST; dsDNA, one strand shown
Procedure, shortened: as §1

ETV1 = ETV1 (Homo sapiens, UniProt P50549 1-477); conditions: protein: recombinant; tags: N-terminal GST; dsDNA, one strand shown
Procedure, shortened: as §1

ERF = molecular target: T6, ERF (Homo sapiens, UniProt P50548 1-548); conditions: protein: recombinant; tags: N-terminal GST; dsDNA, one strand shown
T6 sequence: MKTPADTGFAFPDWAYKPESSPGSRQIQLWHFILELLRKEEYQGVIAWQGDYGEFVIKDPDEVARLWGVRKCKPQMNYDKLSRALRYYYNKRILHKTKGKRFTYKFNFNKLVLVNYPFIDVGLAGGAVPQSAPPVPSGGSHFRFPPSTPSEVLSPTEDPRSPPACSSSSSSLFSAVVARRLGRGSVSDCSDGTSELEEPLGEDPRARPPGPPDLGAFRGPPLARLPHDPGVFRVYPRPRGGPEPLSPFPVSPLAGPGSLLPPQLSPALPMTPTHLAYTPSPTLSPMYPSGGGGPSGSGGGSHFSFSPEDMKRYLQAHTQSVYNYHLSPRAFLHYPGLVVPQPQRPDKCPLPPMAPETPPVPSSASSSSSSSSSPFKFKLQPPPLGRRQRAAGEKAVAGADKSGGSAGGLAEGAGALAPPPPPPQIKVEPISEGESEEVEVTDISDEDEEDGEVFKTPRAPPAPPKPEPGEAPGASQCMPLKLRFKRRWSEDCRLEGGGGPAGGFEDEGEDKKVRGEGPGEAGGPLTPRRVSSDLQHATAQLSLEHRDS
Procedure, shortened: as §1

ETV3L = molecular target: T7, ETV3L (Homo sapiens, UniProt Q6ZN32 1-361); conditions: protein: recombinant; tags: N-terminal GST; dsDNA, one strand shown
T7 sequence: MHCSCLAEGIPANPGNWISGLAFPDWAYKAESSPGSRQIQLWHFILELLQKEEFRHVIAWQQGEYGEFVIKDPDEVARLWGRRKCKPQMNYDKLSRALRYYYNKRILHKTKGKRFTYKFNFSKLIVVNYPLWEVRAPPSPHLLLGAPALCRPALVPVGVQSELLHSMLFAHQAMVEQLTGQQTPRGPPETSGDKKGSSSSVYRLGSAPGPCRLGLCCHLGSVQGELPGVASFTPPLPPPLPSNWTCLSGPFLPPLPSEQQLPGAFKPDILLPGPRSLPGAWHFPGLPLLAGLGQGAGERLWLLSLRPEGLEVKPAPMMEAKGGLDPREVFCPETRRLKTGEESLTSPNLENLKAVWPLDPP
Procedure, shortened: as §1

ETS2 = molecular target: T8, ETS2 (Homo sapiens, UniProt P15036 1-469); conditions: protein: recombinant; tags: N-terminal GST; dsDNA, one strand shown
T8 sequence: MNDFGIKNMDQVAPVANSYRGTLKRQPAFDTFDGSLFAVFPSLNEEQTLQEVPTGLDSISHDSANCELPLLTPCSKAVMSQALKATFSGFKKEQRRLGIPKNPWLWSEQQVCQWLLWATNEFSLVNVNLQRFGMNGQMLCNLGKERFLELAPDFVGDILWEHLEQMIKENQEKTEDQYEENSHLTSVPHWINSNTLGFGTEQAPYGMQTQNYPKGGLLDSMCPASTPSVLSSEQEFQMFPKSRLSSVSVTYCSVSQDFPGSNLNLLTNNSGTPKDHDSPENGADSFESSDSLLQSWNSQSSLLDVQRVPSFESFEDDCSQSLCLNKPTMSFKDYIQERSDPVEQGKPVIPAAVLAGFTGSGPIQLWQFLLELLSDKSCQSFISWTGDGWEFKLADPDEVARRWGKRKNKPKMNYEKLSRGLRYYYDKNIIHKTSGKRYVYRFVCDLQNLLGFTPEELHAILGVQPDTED
Procedure, shortened: as §1

SPDEF = molecular target: T9, SPDEF (Homo sapiens, UniProt O95238 1-335); conditions: protein: recombinant; tags: N-terminal GST; dsDNA, one strand shown
T9 sequence: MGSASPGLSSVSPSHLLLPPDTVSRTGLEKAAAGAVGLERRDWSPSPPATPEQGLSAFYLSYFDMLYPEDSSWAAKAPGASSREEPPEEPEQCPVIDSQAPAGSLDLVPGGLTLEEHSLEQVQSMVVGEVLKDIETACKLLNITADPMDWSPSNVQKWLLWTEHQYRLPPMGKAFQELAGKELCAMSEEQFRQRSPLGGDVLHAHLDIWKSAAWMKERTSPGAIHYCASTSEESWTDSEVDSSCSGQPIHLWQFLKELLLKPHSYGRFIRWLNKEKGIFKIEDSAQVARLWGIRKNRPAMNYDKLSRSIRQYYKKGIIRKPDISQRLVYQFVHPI
Procedure, shortened: as §1

ETV7 = molecular target: T10, ETV7 (Homo sapiens, UniProt Q9Y603 1-341); conditions: protein: recombinant; tags: N-terminal GST; dsDNA, one strand shown
T10 sequence: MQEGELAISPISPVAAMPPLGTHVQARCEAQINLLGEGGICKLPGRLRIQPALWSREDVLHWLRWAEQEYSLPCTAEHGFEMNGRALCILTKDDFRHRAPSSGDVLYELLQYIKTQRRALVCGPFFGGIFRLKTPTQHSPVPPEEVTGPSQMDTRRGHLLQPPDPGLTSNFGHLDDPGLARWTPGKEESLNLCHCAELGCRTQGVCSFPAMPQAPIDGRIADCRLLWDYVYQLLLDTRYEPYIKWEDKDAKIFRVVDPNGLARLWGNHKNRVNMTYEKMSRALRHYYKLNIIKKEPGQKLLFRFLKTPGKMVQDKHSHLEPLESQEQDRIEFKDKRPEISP
Procedure, shortened: as §1

ELF5 = molecular target: T11, ELF5 (Homo sapiens, UniProt Q9UKW6-2 1-255); conditions: protein: recombinant; tags: N-terminal GST; dsDNA, one strand shown
T11 sequence: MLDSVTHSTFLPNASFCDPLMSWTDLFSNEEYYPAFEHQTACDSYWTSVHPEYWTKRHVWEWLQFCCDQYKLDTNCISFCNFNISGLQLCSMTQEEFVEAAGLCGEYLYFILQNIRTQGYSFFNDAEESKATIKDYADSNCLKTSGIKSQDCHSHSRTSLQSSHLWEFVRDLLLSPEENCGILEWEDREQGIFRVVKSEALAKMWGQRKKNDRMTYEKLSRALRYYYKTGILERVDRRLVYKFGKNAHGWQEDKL
Procedure, shortened: as §1

ETV3 = molecular target: T12, ETV3 (Homo sapiens, UniProt P41162-2 1-143); conditions: protein: recombinant; tags: N-terminal GST; dsDNA, one strand shown
T12 sequence: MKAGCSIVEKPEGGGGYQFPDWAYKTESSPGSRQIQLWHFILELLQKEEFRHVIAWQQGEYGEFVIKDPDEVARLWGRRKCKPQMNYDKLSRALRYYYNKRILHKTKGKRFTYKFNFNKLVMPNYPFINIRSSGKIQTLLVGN
Procedure, shortened: as §1

ETV6 = ETV6 (Homo sapiens, UniProt P41212 1-452); conditions: protein: recombinant; tags: N-terminal GST; dsDNA, one strand shown
Procedure, shortened: as §1

Sequence of ETV6 (P41212 whole entry): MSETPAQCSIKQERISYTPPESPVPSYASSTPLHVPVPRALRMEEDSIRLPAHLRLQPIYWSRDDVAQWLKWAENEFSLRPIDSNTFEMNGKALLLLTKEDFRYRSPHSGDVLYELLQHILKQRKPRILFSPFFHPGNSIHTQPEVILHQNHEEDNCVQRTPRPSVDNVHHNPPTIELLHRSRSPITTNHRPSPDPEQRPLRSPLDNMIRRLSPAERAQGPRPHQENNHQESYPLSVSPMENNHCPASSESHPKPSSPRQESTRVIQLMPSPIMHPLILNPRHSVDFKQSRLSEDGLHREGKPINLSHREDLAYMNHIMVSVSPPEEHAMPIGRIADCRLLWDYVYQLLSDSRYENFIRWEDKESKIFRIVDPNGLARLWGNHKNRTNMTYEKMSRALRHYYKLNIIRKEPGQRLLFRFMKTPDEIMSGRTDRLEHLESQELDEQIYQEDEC
Sequence of ELF4 (Q99607 whole entry): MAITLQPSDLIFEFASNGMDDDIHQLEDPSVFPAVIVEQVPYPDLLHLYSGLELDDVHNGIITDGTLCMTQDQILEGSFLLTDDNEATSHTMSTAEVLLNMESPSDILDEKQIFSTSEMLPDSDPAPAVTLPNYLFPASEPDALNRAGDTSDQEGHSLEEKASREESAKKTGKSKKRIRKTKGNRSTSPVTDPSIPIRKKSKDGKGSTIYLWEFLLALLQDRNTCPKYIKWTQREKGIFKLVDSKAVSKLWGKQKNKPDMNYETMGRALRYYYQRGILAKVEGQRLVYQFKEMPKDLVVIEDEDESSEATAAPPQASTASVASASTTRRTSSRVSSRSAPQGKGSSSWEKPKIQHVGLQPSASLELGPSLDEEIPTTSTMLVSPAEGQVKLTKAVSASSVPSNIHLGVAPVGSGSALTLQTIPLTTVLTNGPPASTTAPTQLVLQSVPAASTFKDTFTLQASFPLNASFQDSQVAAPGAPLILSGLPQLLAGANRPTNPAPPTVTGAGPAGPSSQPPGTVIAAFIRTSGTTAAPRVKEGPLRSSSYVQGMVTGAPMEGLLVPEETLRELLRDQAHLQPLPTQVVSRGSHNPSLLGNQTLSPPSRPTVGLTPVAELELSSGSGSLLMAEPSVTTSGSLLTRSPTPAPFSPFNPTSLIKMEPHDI
Sequence of HSF1 (Q00613 whole entry): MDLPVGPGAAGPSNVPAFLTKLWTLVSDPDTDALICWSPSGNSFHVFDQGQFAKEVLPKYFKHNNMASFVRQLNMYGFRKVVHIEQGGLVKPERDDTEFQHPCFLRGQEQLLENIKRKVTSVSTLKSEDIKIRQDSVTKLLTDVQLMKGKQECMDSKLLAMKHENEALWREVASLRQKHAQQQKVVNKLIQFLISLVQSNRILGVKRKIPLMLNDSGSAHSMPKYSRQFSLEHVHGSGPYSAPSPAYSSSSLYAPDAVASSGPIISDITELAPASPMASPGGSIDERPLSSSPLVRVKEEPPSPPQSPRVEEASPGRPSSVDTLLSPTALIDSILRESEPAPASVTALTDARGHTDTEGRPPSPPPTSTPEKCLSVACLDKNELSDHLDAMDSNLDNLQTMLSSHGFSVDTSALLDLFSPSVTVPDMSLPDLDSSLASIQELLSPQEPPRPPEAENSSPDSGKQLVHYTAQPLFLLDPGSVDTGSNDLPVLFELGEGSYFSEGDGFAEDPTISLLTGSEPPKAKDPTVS
Sequence of ETV5 (P41161 whole entry): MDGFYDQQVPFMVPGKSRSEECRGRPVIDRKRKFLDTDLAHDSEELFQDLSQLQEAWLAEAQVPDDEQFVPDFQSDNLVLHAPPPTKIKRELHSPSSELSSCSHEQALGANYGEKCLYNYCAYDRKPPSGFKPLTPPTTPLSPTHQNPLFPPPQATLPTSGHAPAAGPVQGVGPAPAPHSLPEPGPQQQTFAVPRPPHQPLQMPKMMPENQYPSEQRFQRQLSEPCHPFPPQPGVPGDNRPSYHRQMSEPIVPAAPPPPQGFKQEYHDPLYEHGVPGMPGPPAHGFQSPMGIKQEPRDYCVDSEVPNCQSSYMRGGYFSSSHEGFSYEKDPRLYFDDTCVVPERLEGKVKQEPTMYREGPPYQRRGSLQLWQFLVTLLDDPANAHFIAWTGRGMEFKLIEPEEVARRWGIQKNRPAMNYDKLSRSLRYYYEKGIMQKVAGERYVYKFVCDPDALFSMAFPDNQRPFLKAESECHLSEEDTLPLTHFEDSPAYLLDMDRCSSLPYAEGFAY
Sequence of CRX (O43186 whole entry): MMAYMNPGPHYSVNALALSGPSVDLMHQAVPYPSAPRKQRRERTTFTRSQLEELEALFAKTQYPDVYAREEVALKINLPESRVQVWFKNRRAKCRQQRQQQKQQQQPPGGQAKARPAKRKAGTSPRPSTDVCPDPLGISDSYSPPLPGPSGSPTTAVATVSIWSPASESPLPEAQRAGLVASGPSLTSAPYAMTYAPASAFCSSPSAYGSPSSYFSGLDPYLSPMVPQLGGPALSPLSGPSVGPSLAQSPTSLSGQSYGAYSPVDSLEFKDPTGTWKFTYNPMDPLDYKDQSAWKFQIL
Sequence of ETV1 (P50549 whole entry): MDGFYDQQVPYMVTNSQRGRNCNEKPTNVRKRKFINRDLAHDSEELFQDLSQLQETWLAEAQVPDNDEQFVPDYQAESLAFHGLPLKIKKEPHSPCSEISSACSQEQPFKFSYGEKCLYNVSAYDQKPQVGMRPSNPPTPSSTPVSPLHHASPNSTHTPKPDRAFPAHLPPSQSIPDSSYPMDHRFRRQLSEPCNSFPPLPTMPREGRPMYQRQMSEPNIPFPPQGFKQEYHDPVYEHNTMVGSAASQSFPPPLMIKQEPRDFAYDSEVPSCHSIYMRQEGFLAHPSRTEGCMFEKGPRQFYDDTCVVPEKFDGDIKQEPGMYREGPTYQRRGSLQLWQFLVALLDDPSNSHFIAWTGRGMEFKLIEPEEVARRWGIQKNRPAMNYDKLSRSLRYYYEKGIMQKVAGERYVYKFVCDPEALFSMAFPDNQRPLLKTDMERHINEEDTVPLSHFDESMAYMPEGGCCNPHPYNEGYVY

Sequence: ATGTTC
- binding signal (FEV): 1.15 fold enrichment (6-mer frequency, TF over GST control)
- binding signal (ETV5): 1.16 fold enrichment (6-mer frequency, TF over GST control)
- binding signal (HSF1): 2.33 fold enrichment (6-mer frequency, TF over GST control)
- binding signal (SPIC): 1.32 fold enrichment (6-mer frequency, TF over GST control)
- binding signal (ELF4): 1.22 fold enrichment (6-mer frequency, TF over GST control)
- binding signal (ELK4): 1.2 fold enrichment (6-mer frequency, TF over GST control)
- binding signal (ETV2): 1.14 fold enrichment (6-mer frequency, TF over GST control)
- binding signal (ELF3): 1.15 fold enrichment (6-mer frequency, TF over GST control)
- binding signal (CRX): 1.22 fold enrichment (6-mer frequency, TF over GST control)
- binding signal (ETV1): 1.3 fold enrichment (6-mer frequency, TF over GST control)
- binding signal (ERF): 1.27 fold enrichment (6-mer frequency, TF over GST control)
- binding signal (ETV3L): 1.31 fold enrichment (6-mer frequency, TF over GST control)
- binding signal (ETS2): 1.25 fold enrichment (6-mer frequency, TF over GST control)
- binding signal (SPDEF): 1.3 fold enrichment (6-mer frequency, TF over GST control)
- binding signal (ETV7): 1.3 fold enrichment (6-mer frequency, TF over GST control)
- binding signal (ELF5): 1.32 fold enrichment (6-mer frequency, TF over GST control)
- binding signal (ETV3): 1.34 fold enrichment (6-mer frequency, TF over GST control)
- binding signal (ETV6): 1.18 fold enrichment (6-mer frequency, TF over GST control)
